High-throughput results deposited in PubChem by several laboratories.
CSC inhib = blocks cancer stem cells | cancer stem cell-like cells viability, luminescence | inhibition, % at 7.5 µM | actives 1.1% (n = 300,000) | AID 2717; in the data active = inhibition above about 75%; inconclusive = no clear call, values can overlap the other calls; tested in HMLE shEcad cells
Mdm2 MdmX PPI = human Mdm2/MdmX binding inhibition; AID 485346; inhibition, % at 8 µM; SaOS-2 split-luciferase Mdm2/MdmX complementation, luminescence; actives 3% (n = 330,000); O15151+Q00987;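 active = inhibition of at least 50% at 8 µM in the primary screen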
Target sequence (O15151 whole entry, looked up): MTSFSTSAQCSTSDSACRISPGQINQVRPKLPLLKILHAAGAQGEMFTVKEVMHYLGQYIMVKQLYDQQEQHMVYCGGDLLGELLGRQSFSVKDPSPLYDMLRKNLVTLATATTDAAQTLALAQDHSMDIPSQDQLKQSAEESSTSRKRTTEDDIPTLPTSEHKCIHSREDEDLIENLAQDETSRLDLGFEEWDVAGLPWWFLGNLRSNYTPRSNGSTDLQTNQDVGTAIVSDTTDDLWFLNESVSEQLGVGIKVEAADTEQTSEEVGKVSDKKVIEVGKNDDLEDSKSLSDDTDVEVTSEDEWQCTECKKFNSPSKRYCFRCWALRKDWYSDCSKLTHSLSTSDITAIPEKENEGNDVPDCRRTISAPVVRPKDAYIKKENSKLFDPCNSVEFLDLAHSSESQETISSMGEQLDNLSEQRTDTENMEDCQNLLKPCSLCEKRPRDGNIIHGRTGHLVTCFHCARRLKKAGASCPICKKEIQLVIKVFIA
Target sequence (Q00987 whole entry, looked up): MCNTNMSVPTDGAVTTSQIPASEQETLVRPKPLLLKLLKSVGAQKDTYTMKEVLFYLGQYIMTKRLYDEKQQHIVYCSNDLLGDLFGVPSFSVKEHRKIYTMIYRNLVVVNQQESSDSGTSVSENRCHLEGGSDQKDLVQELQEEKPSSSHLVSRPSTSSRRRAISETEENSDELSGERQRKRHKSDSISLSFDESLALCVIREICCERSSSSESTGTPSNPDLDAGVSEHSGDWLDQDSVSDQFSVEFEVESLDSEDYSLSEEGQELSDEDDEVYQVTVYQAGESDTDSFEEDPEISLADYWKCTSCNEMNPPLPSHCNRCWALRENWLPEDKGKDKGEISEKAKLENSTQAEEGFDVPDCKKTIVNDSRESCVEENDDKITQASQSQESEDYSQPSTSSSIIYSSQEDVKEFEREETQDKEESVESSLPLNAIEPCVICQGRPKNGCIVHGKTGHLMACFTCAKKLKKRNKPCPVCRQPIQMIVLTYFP
Beta cell apopt = blocks beta cell apoptosis; actives 0.8% (n = 300,000); INS-1E cytokine-induced death, ATP luminescence, 48 h; percent of positive-control rescue, neutral wells zero; AID 435005; protection from apoptosis, % (test concentration not listed);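 active = Every replicate reaches about 75%, or at least half do and their mean reaches it too, limit read from the data; inconclusive = At least half of replicates reach the limit but their mean does not; inactive = Under half of replicates reach the limit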;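 note: higher means more ATP so stronger rescue from cytokine killing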
Calb FLC = affects C. albicans growth with fluconazole; C. albicans CaCi-2 (fluconazole-resistant clinical isolate) + fluconazole, Alamar Blue growth, 48 h; growth inhibition, % (no concentration beside the values); actives 0.57% (n = 300,000);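 active = growth inhibition above about 58% in most replicates, limit read from the data, passing the limit was not always enough; inconclusive = exactly half the replicates above a set limit; inactive = most replicates below a set limit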;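 note: all wells also contain fluconazole at 8 µg/ml as a sub-toxic cotreatment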
MPTP inh = permeability transition pore inhibition; isolated mouse mitochondria, Ca2+ swelling absorbance, 30 min; inhibition, % at 10 µM; actives 1.4% (n = 360,000);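 active = inhibition of 50% or more, scaled per plate between neutral and stimulator controls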
Rh123 counter = membrane potential counter-screen of mitochondrial pore inhibitors; isolated mitochondria, Rhodamine 123 fluorescence; shares compounds with MPTP inh; actives 78% (n = 5,000); AID 624504; inhibition, % at 10 µM; in the data active = inhibition above about 22%
MPTP abs DR = dose response confirmation of mitochondrial permeability transition pore inhibitors; shares compounds with MPTP inh; isolated mitochondria swelling, absorbance; IC50, µM; actives 58% (n = 780); AID 651561; in the data active = IC50 below about 20 µM
MPTP counter DR = counter-screen for mitochondrial permeability transition pore inhibitors, dose response | shares compounds with MPTP inh | isolated mitochondria counterscreen, fluorescence read-out | IC50, µM | actives 49% (n = 780) | AID 651564; in the data active = IC50 below about 80 µM
Large screens that a line does not name were inactive (follow-up assays come after a bar, where shown); ! = not active in a repeat. Only some compounds are listed: those with a hit (about 4.8% of all), similar ones and a draw of the others.

CNc1nc2cc([N+](=O)[O-])c([N+](=O)[O-])cc2nc1NC	Beta cell apopt 98, MPTP inh 105 (no result: Mdm2 MdmX PPI) | Rh123 counter 94
CC(CNC(=O)CCS(=O)(=O)c1ccc2c(c1)NC(=O)CO2)c1ccccc1 (stereo not given)	none
Cc1ccc(NC(=S)NCc2cccnc2)cc1	none
COc1ccccc1-c1nc2ccc(Cl)cc2c(=O)n1O	none
CCOC(=O)c1ccc(Nc2nnc(C(C)(C)C)c(=O)[nH]2)cc1	MPTP inh 93 | Rh123 counter 83
CCCCCCCCNCCS(=O)(=O)NC1CCCCC1	none (no result: CSC inhib, Mdm2 MdmX PPI, Beta cell apopt, Calb FLC)
CCCCN(CCCC)CCNC(=O)c1cn(C)c2ccc(S(=O)(=O)N3CCCC3)cc2c1=O	none
Nc1nc2nc(-c3ccccc3)cc(C(F)(F)F)c2s1	none
CCN1C(=O)/C(=C\c2ccncc2)SC1=S	none
COc1cc(C=C2C(=O)OC(C)(C)OC2=O)cc(Cl)c1OCC(=O)Nc1ccccc1	none
CCOc1ccc(NC(=O)CSc2ncc(-c3ccc(F)cc3)n2Cc2ccco2)cc1	none
CN(C)CC/C=C1/c2ccccc2Sc2ccc(Cl)cc21	MPTP inh 95! | Rh123 counter inactive
COc1cc2c(cc1NC(=S)Nc1cccc(C(F)(F)F)c1)oc1ccccc12	MPTP inh 94 | Rh123 counter 80
CCOC(=O)C(C)On1c(-c2ccc(Cl)cc2)nc2ccc([N+](=O)[O-])cc21 (stereo not given)	MPTP inh 89 | Rh123 counter 108
Cc1ccc(Cn2c(N)nc3ccccc32)cc1	MPTP inh 55 | Rh123 counter 21
COc1cc2nc(SCc3ccc(C(F)(F)F)cc3)n(Cc3cccs3)c(=N)c2cc1OC	none
CCCCN(C(=O)c1ccc(N2CCCC2=O)cc1)c1c(N)n(CCC)c(=O)[nH]c1=O	none (no result: Calb FLC)
CCCOc1ccc(NC(=O)CC2C(=O)N(CC)C(=S)N2CCNC(C)=O)cc1 (stereo not given)	none
CN(c1ccccc1)S(=O)(=O)c1ccc(NC(=O)CC(=O)c2ccccc2)cc1	MPTP inh 57 (no result: CSC inhib, Mdm2 MdmX PPI, Beta cell apopt, Calb FLC) | Rh123 counter 93
CCOC(=O)c1cccc(NC(=O)CCc2nc(-c3ccc(C)cc3)no2)c1	none
CCCCNC1=CC(=O)C(NCCCC)=CC1=O	none (no result: CSC inhib, Mdm2 MdmX PPI, Beta cell apopt, Calb FLC)
CCOC(=O)C1(C)CCN1C(=O)c1ccccc1 (stereo not given)	none (no result: CSC inhib, Mdm2 MdmX PPI, Beta cell apopt, Calb FLC)
O=C(Nc1ccc([N+](=O)[O-])cc1)Nc1ccc(N2CCOCC2)c2nonc12	MPTP inh 96 | Rh123 counter 58
C/C(=N\NC(=O)CNC(=O)c1ccc(F)cc1)c1ccco1	none
Oc1ccc(C[C@@H]2CNC(=S)N2CCc2cc(C(F)(F)F)cc(C(F)(F)F)c2)cc1	none
COc1ccccc1C=NN=C(NN=Cc1ccccc1OC)NN=Cc1ccccc1OC	MPTP inh 94 (no result: CSC inhib, Mdm2 MdmX PPI, Beta cell apopt, Calb FLC) | Rh123 counter 97
COC(=O)[C@@]12C[C@@H](CC(=O)NCC34CC5CC(CC(C5)C3)C4)C(=O)N(Cc3ccccc3)C1=CCC(C)(C)C2	none (no result: CSC inhib, Mdm2 MdmX PPI, Beta cell apopt, Calb FLC)
COc1ccc(Cn2c(C(C)C)nc3sc4ccccc4c(=O)c3c2=O)cc1	none
CCN1C(=O)S/C(=C/c2ccc(Sc3nc4ccccc4[nH]3)o2)C1=O	MPTP inh 80 | Rh123 counter 76
COc1ccc(NC(=S)Nc2cccc([N+](=O)[O-])c2)cc1	MPTP inh 85 | Rh123 counter 87
Cc1ccc(S(=O)(=O)Nc2ccccc2CNc2ccc(Br)cn2)cc1	MPTP inh 68 | Rh123 counter 70
CCCN1CCN(C(=O)Nc2cccc(C(F)(F)F)c2)CC1	MPTP inh 72 | Rh123 counter 92
Cc1ccc2c(NCc3ccco3)nc(NC(C)C)nc2c1	none (no result: CSC inhib, Mdm2 MdmX PPI, Beta cell apopt, Calb FLC)
CN(C)CCCN(C(=O)COc1ccc(Cl)cc1)c1nc2ccc(F)cc2s1	none
CNC(=S)/N=C/NOCc1ccc(Cl)cc1Cl	Calb FLC 93, MPTP inh 101 (no result: Beta cell apopt) | Rh123 counter 95
O=C(COc1ccc(Cl)cc1)Nc1ccc(Cc2ccncc2)cc1	MPTP inh 75 (no result: Beta cell apopt) | Rh123 counter 72
NC(c1ccccc1)c1csc(NC(=O)Nc2ccc(OC(F)(F)F)cc2)n1 (stereo not given)	MPTP inh 70.4 (no result: CSC inhib, Mdm2 MdmX PPI, Beta cell apopt, Calb FLC) | Rh123 counter 77.6
COc1ccccc1CNc1nc(NCc2cccc(OC)c2OC)c2sccc2n1	MPTP inh 51 (no result: CSC inhib, Mdm2 MdmX PPI, Beta cell apopt, Calb FLC) | Rh123 counter 95
Cc1ccc(-c2cc(C(=O)NCc3ccc4c(c3)OCO4)[nH]n2)c(O)c1C	MPTP inh 61.1 | Rh123 counter 71.5
OCCNCc1cc(Br)ccc1OCc1ccc(Cl)cc1Cl	MPTP inh 82 (no result: CSC inhib, Mdm2 MdmX PPI, Beta cell apopt) | Rh123 counter 20
O=C(CSc1ccc2ccccc2n1)N/N=C/c1ccc(O)cc1	none
CCOc1ccccc1Nc1nnc(SCC(=O)N(C)C2CCS(=O)(=O)C2)s1 (stereo not given)	none (no result: CSC inhib, Calb FLC)
Cc1ccccc1-c1nc(CN2CCC(C(=O)NC3CCCCC3)CC2)c(C)o1	none
COc1ccccc1CNc1nc(NCc2ccc(C)cc2C)c2sccc2n1	MPTP inh 67 (no result: CSC inhib, Mdm2 MdmX PPI, Beta cell apopt, Calb FLC) | Rh123 counter 102
CC(C)Oc1ccc(CN2CCC2(C)C(=O)Nc2cnc3ccccc3c2)cc1 (stereo not given)	none (no result: CSC inhib, Mdm2 MdmX PPI, Beta cell apopt, Calb FLC)
O=c1c2ccccc2nc(COc2ccccc2)n1/N=C/c1ccc(O)c(O)c1	none
CCCCn1nnnc1C(c1cc2ccccc2o1)N(Cc1ccccc1)Cc1ccccc1 (stereo not given)	none (no result: CSC inhib, Mdm2 MdmX PPI, Beta cell apopt, Calb FLC)
S=C(Nc1ccc(OCc2ccccc2)cc1)Nc1cccc(Cl)c1Cl	MPTP inh 86 | Rh123 counter 79
O=C1C(NS(=O)(=O)c2cccs2)=C(N2CCOCC2)C(=O)c2ccccc21	none
O=C(CSc1ncc(-c2ccc(F)cc2)n1Cc1ccco1)Nc1ccc2c(c1)OCO2	MPTP inh 85.1 | Rh123 counter 61.7
COc1ccc(O)c(/C=N/NC(=S)Nc2cccc(S(=O)(=O)N(C)C)c2)c1	CSC inhib 97, MPTP inh 51 (no result: Mdm2 MdmX PPI) | Rh123 counter 83
Cc1oc(-c2ccc(Cl)cc2)nc1CN1CCC(C(=O)NCCCN2CCOCC2)CC1	none
COC(=O)c1nn(-c2ccccc2)c(Cl)c1/C=N/O	Calb FLC inconclusive
